# What was measured:
# Assay in all cases: PBM binding z-score (relative to random genomic background probes); higher = stronger binding; sequences stand for … in GC…GCGATTGACAGCGTAGAATGAAGG
# [1] = test system: RARb homodimer (NR concentration 270 nM)
# How it was run: (§1)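 Regression normalization was applied to scanned fluorescence from custom Agilent 4×180K protein-binding microarrays. Before scanning, arrays were incubated 1 h with ligand-free nuclear receptor dimers, and binding was detected with antibodies against each partner (one per run). Binding z-scores use the random background probes as reference.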
# [2] = test system: RARg:RXRa (NR concentration 270 nM, RXRa partner concentration 90 nM)
# How it was run: as §1
# [3] = test system: RARg homodimer (NR concentration 270 nM)
# How it was run: as §1
# [4] = test system: RXRa DBDmut IVT, anti-RXR (DBD mutation: RXRa K156A/R161A, NR concentration 90 nM)
# How it was run: as §1
# [5] = test system: RXRa homodimer (NR concentration 180 nM)
# How it was run: as §1
# [6] = test system: THRa:RXRa (NR concentration 90 nM, RXRa partner concentration 90 nM)
# How it was run: as §1
# [7] = test system: THRa homodimer (NR concentration 90 nM)
# How it was run: as §1
# [8] = test system: VDR homodimer (NR concentration 270 nM)
# How it was run: as §1
Sequence,PBM binding z-score [1],PBM binding z-score [2],PBM binding z-score [3],PBM binding z-score [4],PBM binding z-score [5],PBM binding z-score [6],PBM binding z-score [7],PBM binding z-score [8]
ATCGAAAGGTCGACGAGGTGAGTCTACACCGTTT,3.08,4.01,3.95,1.04,4.04,3.99,1.04,0.956
CCGACTGGGGCAAAGGTAACCATACTCAGTACGA,0.873,1.28,0.824,-0.208,1.19,0.563,-0.249,-0.353
CCGAGTAGGTTGTGGGGCATTCAGGCAACGGTGA,0.739,-0.398,-0.497,-0.201,-0.326,0.119,0.578,0.435
GGAAGGAGGGCAAGTTGATAGCAGAGTTTGATGG,2.04,1.51,1.88,0.971,0.655,1.08,1.12,2
TCGAGTAGGTTAGGAGCATTCAGAATGGCGTCGA,-0.383,-0.196,-0.317,-0.149,0.0721,-0.459,-0.881,-0.161
TCATATTGGTAAATGCTAGGTGAAAGTCCGATCT,0.619,0.03,0.0161,1.7,0.255,0.808,0.878,0.578
CGAATTAGGTCAGAACAGGACAGTGAAGGATGAT,2.36,2.65,3.43,0.886,1.29,3.86,1.01,0.142
